For assay [1] the following is noted: Ebola virus entry assay, green fluorescence channel.
The conditions of assay [2]: Ebola virus entry assay, blue channel fluorescence.

The record followed here is PubChem BioAssay (NCATS).

Unmarked numbers belong to inactive results. For part of these data: Entries with a potency or affinity are not part of this list. The source made the active and inactive calls. The rule behind the calls is not given here.
Throughout, for efficacy: 0% is about no effect.

Regarding `CCOC(=O)c1ccc(O)c(O)c1`, the efficacy in assay [1] is -26.2%. Besides, in assay [2], the compound was called inactive.

As to `COc1ccc2cc1Oc1cc3c(cc1OC)CC[N+](C)(C)[C@H]3Cc1ccc(cc1)Oc1c(OC)c(OC)cc3c1[C@@H](C2)[N+](C)(C)CC3`, the efficacy in assay [1] is -25.2%. For the same compound, the result in assay [2] was inactive.

Turning to `C=CCn1c(=O)n([C@@H]2O[C@H](CO)[C@@H](O)[C@H]2O)c2nc(N)[nH]c(=O)c21`, in assay [1], the efficacy is -17.7%. Besides, the outcome in assay [2] was inactive.

As to `C=CCC1(C(C)CC)C(=O)NC(=O)NC1=O` (stereo not given), in assay [1], the efficacy is 14.7%. Further, the result in assay [2] was inactive.

For `Nc1c[n+](N2CCOCC2)no1`, the efficacy in assay [1] was -8.8%. In assay [2], the compound was called inactive.

For the compound `Nc1ccc(S(N)(=O)=O)cc1`, the efficacy in assay [1] is -20.5%. In addition, the result in assay [2] was inactive.

As for `CC(=O)Nc1ccccc1`, in assay [1], the efficacy was -20.9%. Moreover, the outcome in assay [2] was inactive.

For the compound `Cc1cc(CCCOc2c(C)cc(-c3noc(C(F)(F)F)n3)cc2C)on1`, the efficacy in assay [1] is 12.1%. Further, in assay [2], the compound was classed as inactive.

`O=C(O)CCCCCCCC(=O)O`: the efficacy in assay [1] was 17.2%. Also, the call in assay [2] was inactive.

Regarding `CC(C)C(=O)Nc1cccc(C(F)(F)F)c1`, the efficacy in assay [1] was 16.7%. Moreover, in assay [2], the call was inactive.

As to `CN(C)C(=O)COC(=O)Cc1ccc(OC(=O)c2ccc(N=C(N)N)cc2)cc1`, the efficacy in assay [1] is -14.4%. Also, the result in assay [2] was inactive.

For `CN1CCN(CC(=O)N2c3ccccc3C(=O)Nc3cccnc32)CC1`, the efficacy in assay [1] is -20.7%. In addition, the call in assay [2] was inactive.

For `CC(C)NCC(O)c1cc(O)cc(O)c1` (stereo not given), the efficacy in assay [1] was 56.8%. In assay [2], the compound was classed as inactive.

`O=C(O)CCc1nc2ccccc2[nH]1`: the efficacy in assay [1] is -21.2%. Besides, the call in assay [2] was inactive.

With `CC[N+](CC)(CCNC(=O)C(=O)NCC[N+](CC)(CC)Cc1ccccc1Cl)Cc1ccccc1Cl`, the efficacy in assay [1] was -9.71%. In addition, the result in assay [2] was inactive.

With `O=c1cc[nH]c(=O)[nH]1`, in assay [1], the efficacy is 11.9%. Besides, the compound was called inactive in assay [2].

Regarding `CC(=O)c1ccc(OCC(=O)N2CCCCC2)cc1`, the efficacy in assay [1] was -14.3%. Besides, the call in assay [2] was inactive.

On to `Cc1onc(-c2c(Cl)cccc2Cl)c1C(=O)Cl`, for which, in assay [1], the efficacy is -15.7%. The compound was called inactive in assay [2].

Consider `CC(=O)c1ccc(S(=O)(=O)NC(=O)NC2CCCCC2)cc1`, for which the efficacy in assay [1] was -18.3%. Further, the call in assay [2] was inactive.

As to `CC(C(=O)O)c1ccc2c(c1)[nH]c1ccc(Cl)cc12` (stereo not given), the efficacy in assay [1] was -20.7%. Also, the result in assay [2] was inactive.

In the case of `Nc1nc(N)c(-c2ccccc2)s1`, the efficacy in assay [1] is 13%. Moreover, the compound was called inactive in assay [2].

For `CC[N+]1(CC)CCC(OC(=O)C(O)(c2ccccc2)c2ccccc2)C1` (stereo not given), the efficacy in assay [1] was -22.9%. Besides, in assay [2], the call was inactive.

As for `Cc1cccc(C)c1NC(=O)CN1CCCCCC1`, the efficacy in assay [1] is -23%. Besides, in assay [2], the compound was called inactive.

`CCc1cc(S(=O)(=O)O)c2cc(C(C)C)cccc1-2`: in assay [1], the efficacy was 18.8%. Also, in assay [2], the outcome was inactive.

As to `O=S(=O)(O)c1cc(I)c(O)c2ncccc12`, in assay [1], the efficacy was 29.1%. Moreover, the compound was called inactive in assay [2].

For the compound `O=C(O)c1ccccc1OP(=O)(O)O`, in assay [1], the efficacy is 11.4%. Further, in assay [2], the result was inactive.

For the compound `CN1C(C(=O)Nc2ccccn2)=C(O)c2sccc2S1(=O)=O`, the efficacy in assay [1] was -30.7%. The result in assay [2] was inactive.

Take `CC(=O)OCC(=O)[C@@]1(O)[C@H](C)C[C@H]2[C@@H]3CCC4=CC(=O)C=C[C@]4(C)[C@@]3(F)[C@@H](O)C[C@@]21C`: in assay [1], the efficacy is 26.4%. Further, in assay [2], the compound was classed as inactive.

With `C[C@H]1C[C@H](O)c2ccsc2S1(=O)=O`, the efficacy in assay [1] is 20.1%. The outcome in assay [2] was inactive.

`CN[C@@H]1[C@@H](O)[C@@H](O[C@@H]2[C@H](O)[C@H](O[C@H]3OC(CN)=CC[C@H]3N)[C@@H](N)C[C@H]2N)OCC1(C)O` (stereo not given in full): the efficacy in assay [1] is -7.04%. For the same compound, the outcome in assay [2] was inactive.

Consider `FC(F)(F)c1ccccc1-n1ccnc1`, for which the efficacy in assay [1] is 12.1%. Besides, in assay [2], the result was inactive.

For the compound `COCCOC(=O)C1=C(C)NC(C)=C(C(=O)OC(C)C)C1c1cccc([N+](=O)[O-])c1` (stereo not given), in assay [1], the efficacy is 27.1%. In addition, the call in assay [2] was inactive.

On to `CCCN1CCCC[C@H]1C(=O)Nc1c(C)cccc1C`, for which, in assay [1], the efficacy is 17.3%. In addition, in assay [2], the compound was classed as inactive.

With `CC1(C)S[C@@H]2[C@H](NC(=O)C(c3ccccc3)S(=O)(=O)O)C(=O)N2[C@H]1C(=O)O` (stereo not given in full), in assay [1], the efficacy is 24.6%. The compound was called inactive in assay [2].

`CCc1cccc(CC)c1NC(=O)CN(CC(=O)O)CC(=O)O`: the efficacy in assay [1] was 15.2%. Also, the call in assay [2] was inactive.

Regarding `Nc1ncnc2c1ncn2[C@@H]1O[C@H](COP(=O)(O)O)[C@@H](O)[C@H]1O`, the efficacy in assay [1] was 14.6%. Besides, in assay [2], the outcome was inactive.

With `Clc1cccc(C(c2ccc3nc[nH]c3c2)n2ccnc2)c1` (stereo not given), the efficacy in assay [1] is -19.4%. Besides, the call in assay [2] was inactive.

Take `COc1ccc2nc(SCc3ncc(C)c(OC)c3C)[nH]c2c1`: the efficacy in assay [1] is -11.5%. Besides, the compound was classed as inactive in assay [2].

In the case of `CC(C)(Oc1ccc(C2CC2(Cl)Cl)cc1)C(=O)O` (stereo not given), the efficacy in assay [1] is 16.1%. Also, in assay [2], the compound was called inactive.

Turning to `Cc1cc2c(cc1CC(=O)c1sccc1S(=O)(=O)Nc1onc(C)c1Cl)OCO2`, the efficacy in assay [1] is -22.3%. Further, the call in assay [2] was inactive.

`CC(C)Cn1cnc2c(N)nc3ccccc3c21`: in assay [1], the efficacy is -30.7%. In assay [2], the compound was classed as inactive.

Take `O=C(O)Cc1cccc(-c2cc(CCCCCCc3ccc(O[C@H]4O[C@H](CO)[C@@H](O)[C@H](O)[C@@H]4O)c(-c4cccc(CC(=O)O)c4)c3)ccc2O[C@H]2O[C@H](CO)[C@@H](O)[C@H](O)[C@@H]2O)c1`: in assay [1], the efficacy was -7.69%. In assay [2], the call was inactive.

As to `CCCc1c(OCCCCc2nn[nH]n2)ccc(C(C)=O)c1O`, in assay [1], the efficacy was 28.7%. The result in assay [2] was inactive.

For `Cc1cccc(C)c1NC(=O)CC12CCCN1CCC2`, the efficacy in assay [1] was -14.9%. The compound was called inactive in assay [2].

`CC(=O)NO`: the efficacy in assay [1] was -14.2%. The call in assay [2] was inactive.
